# Results published in PubChem BioAssay.
# Assay: probe aShh binding to arrayed compounds – biochemical, biotinylated probe, 635/667 nm fluorescence, primary screen (AID 1114);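 note: probe is biotin-labelled aShh protein from a stem cell growth factor screen; measures binding of labelled protein to compounds printed on the slide; score merges feature fluorescence at 667 nm with signal-to-noise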
# Details: small-molecule microarray, higher = more signal
row,SMILES,composite z-score
1,O=C1O[C@@H](c2ccccc2)[C@@H](c2ccccc2)N2[C@@H](c3ccccc3OCCO)[C@]3(C(=O)Nc4ccccc43)[C@@H](C(=O)Nc3nc4ccccc4s3)[C@H]12,0.206
2,O=C1NC(=O)C2C1C=CC(C(O)c1cc(C(F)(F)F)cc(C(F)(F)F)c1)N2Nc1ccccn1 (stereo not given),-0.214
3,O=C(N1CCCCC1)[C@]1(Cc2ccccc2)N=C(c2ccc(OCCCO)cc2)O[C@@H]1c1ccccc1,0.446
4,CC(C)c1ccc(NN2C(C(O)c3ccc(B(O)O)cc3)C=CC3C(=O)N(c4ccccc4)C(=O)C32)cc1 (stereo not given),-0.0362
5,NC(=O)NCC#Cc1ccc2c(c1)[C@]1(C(=O)N2)[C@H](c2ccc(O)cc2)N2[C@H](c3ccccc3)[C@H](c3ccccc3)OC(=O)[C@H]2[C@@H]1C(=O)O,-0.42
6,Cc1ccccc1C(O)C1C=CC2C(=O)N(c3ccccc3)C(=O)C2N1Nc1ccc(C(C)C)cc1 (stereo not given),0.14
7,COc1ccc(CCNC(=O)[C@@H]2c3ccccc3C(=O)N(Cc3ccccc3Cl)[C@H]2c2ccc(CO)cc2)cc1,0.0611
8,O=C(NC1CC1)[C@@H]1c2ccccc2C(=O)N(Cc2ccccc2Cl)[C@H]1c1ccc(CO)cc1,-0.138
9,Cc1nc2cc(Br)ccc2c(=O)o1,-0.481
10,CCN(CC)c1ccc(N2CC=CC34O[C@@H]5C=CCCOC(=O)C5[C@H]3C(=O)N(CCCCCCO)[C@@H]4C2=O)cc1 (stereo not given in full),-0.26
